# In PubChem BioAssay (NCATS):
# Values without a mark were called inactive. Inconclusive results are not listed. Calls of active or inactive are those of the source. Unless noted, calls come from the whole dose curve; as a rule, active = well fitted curve in the direction sought with a large enough effect; inconclusive = small, poorly fitted or top-dose-only effect, or another doubt; inactive = no such curve, though single readings can be large; an effect the other way counts as inactive or inconclusive.
# Key:
# SKOV3 = test: Primary qHTS to identify gynecologic anti-cancer compounds using libraries of approved drugs and bioactive compounds (AID 1345084); conditions: Gynecologic cancer cell panel viability, ATPlite luminescence, 48 h; series mostly up to 57.5 µM; note: nearly all actives have a fitted effect of over 55% in size; note: potency is the fitted concentration of half-maximal effect
# Outline: (§1)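 Cells, 1,000 per well, plated 16 h, then exposed 48 h at 37 C to compounds. Viability by ATPlite luminescence after 15 min at room temperature.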
# [1] = Drug repurposing screens with cells derived from glioblastoma tumor samples (AID 1345199); conditions: GBM patient neurospheres viability, ATP luminescence, 48 h; note: nearly all actives have a fitted effect of over 40% in size; note: potency is the fitted concentration of half-maximal effect; for activity, negative = cell killing: % is set by controls: 0 for no effect and ±100 for the full control effect
# Outline: (§2)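 Primary testing used CD133+ neurospheres from four GBM patients, seven concentrations, 48 h exposure and ATP-based viability; confirmation added three slower-growing patient lines.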
# astro = test: as above; conditions: viability, ATP luminescence, 48 h; series mostly up to 45.9 µM
# Outline: as §2
# Tov-21-G = test: Primary qHTS to identify gynecologic anti-cancer compounds using libraries of approved drugs and bioactive compounds (AID 1345084); conditions: Gynecologic cancer cell panel viability, ATPlite luminescence, 48 h; series mostly up to 57.5 µM; note: nearly all actives have a fitted effect of over 55% in size; note: potency is the fitted concentration of half-maximal effect
# Outline: as §1
# Tov112D = test: as above; conditions: Gynecologic cancer cell panel viability, ATPlite luminescence, 48 h; series mostly up to 57.5 µM
# Outline: as §1
# [2] = target: Nuclear receptor subfamily 1 group I member 2 (Rattus norvegicus) (UniProt Q9R1A7); test: qHTS assay for small molecule activators of the rat pregnane X receptor (rPXR) signaling pathway (AID 651751; call rule not given here; note: 0% is about no effect); conditions: rPXR reporter cells, luciferase (One-Glo), 24 h
# [3] = at 45.9 µM (top of the series), tumour line D
# [4] = at 45.9 µM (top of the series), tumour line B
# [5] = at 46 µM (top of the series), tumour line A
# [6] = at 46.1 µM (top of the series), tumour line C
# Nuclear receptor subfamily 1 group I member 2 (Rattus norvegicus), sequence (Q9R1A7 whole entry, looked up): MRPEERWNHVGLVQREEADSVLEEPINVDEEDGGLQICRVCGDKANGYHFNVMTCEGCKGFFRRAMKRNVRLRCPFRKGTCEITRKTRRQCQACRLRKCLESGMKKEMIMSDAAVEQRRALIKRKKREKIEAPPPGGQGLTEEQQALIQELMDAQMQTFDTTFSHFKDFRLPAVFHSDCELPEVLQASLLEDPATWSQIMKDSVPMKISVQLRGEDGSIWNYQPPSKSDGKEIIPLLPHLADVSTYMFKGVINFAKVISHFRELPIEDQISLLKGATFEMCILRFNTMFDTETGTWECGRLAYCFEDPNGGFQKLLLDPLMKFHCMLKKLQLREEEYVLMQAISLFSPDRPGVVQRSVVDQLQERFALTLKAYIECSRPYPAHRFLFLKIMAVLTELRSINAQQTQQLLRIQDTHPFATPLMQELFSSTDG
smiles,measurement,setting,value
O=C(N/N=C/c1ccccc1O)c1ccncc1,Potency,SKOV3,inactive
same,"activity, negative = cell killing",[1]; [3],0.44%
same,Potency,[1]; tumour line B,17.8 µM (active)
same,Potency,astro,inactive
C1CCc2nnnn2CC1,"activity, negative = cell killing",[1]; [4],-2.41%
same,"activity, negative = cell killing",[1]; [3],-3.11%
same,"activity, negative = cell killing",[1]; [5],-28.5%
same,"activity, negative = cell killing",[1]; [6],-27%
same,Potency,astro,inactive
CC(=O)O[C@H]1C[C@@H]2CC[C@@H]3[C@H](CC[C@@]4(C)[C@H]3C[C@H]([N+]3(C)CCCCC3)[C@@H]4OC(C)=O)[C@@]2(C)C[C@@H]1[N+]1(C)CCCCC1,"activity, negative = cell killing",[1]; [4],7.88%
same,"activity, negative = cell killing",[1]; [3],-21.6%
same,"activity, negative = cell killing",[1]; [5],-27.9%
same,"activity, negative = cell killing",[1]; [6],-11.1%
same,Potency,astro,inactive
CC1(C)CCC(NC(=O)[C@@H](N)CCC(=O)O)CC1,"activity, negative = cell killing",[1]; [4],-9.8%
same,"activity, negative = cell killing",[1]; [3],-20.2%
same,"activity, negative = cell killing",[1]; [5],-26.1%
same,"activity, negative = cell killing",[1]; [6],-24.2%
same,Potency,astro,inactive
Cc1cccc(C)c1NC(=O)CN1CCN(CCCC(c2ccc(F)cc2)c2ccc(F)cc2)CC1,Potency,Tov-21-G,inactive
same,Potency,Tov112D,inactive
same,Potency,astro,inactive
CC(C)COC(=O)OCN1C(=O)CN(CCN2CC(=O)N(COC(=O)OCC(C)C)C(=O)C2)CC1=O,"activity, negative = cell killing",[1]; [4],-7.7%
same,"activity, negative = cell killing",[1]; [3],-16.2%
same,"activity, negative = cell killing",[1]; [5],-10.8%
same,"activity, negative = cell killing",[1]; [6],-11%
same,Potency,astro,inactive
Cc1c(C)n(CCN(C)C)c2ccc(C(=O)OCCN(C)C)cc12,Potency,Tov-21-G,inactive
same,Potency,Tov112D,inactive
same,"activity, negative = cell killing",[1]; [6],-23.7%
same,Potency,[1]; tumour line A,10 µM (active)
same,Potency,astro,inactive
COc1cc2c(cc1OC)C(=O)C(CC1CCN(Cc3ccccc3)CC1)C2 (stereo not drawn),Potency,Tov-21-G,inactive
same,Potency,Tov112D,inactive
same,Potency,astro,inactive
C[C@]12CC[C@@H]3c4ccc(O)cc4CC[C@H]3[C@@H]1CC[C@@H]2O,"activity, negative = cell killing",[1]; [4],-16.2%
same,"activity, negative = cell killing",[1]; [6],-20.5%
same,Potency,[1]; tumour line A,31.6 µM (active)
COC(=O)[C@H]1[C@H]2C[C@H]3c4[nH]c5ccccc5c4CCN3C[C@H]2CC[C@@H]1O,"activity, negative = cell killing",[1]; [4],-4.34%
same,"activity, negative = cell killing",[1]; [3],-13.5%
same,"activity, negative = cell killing",[1]; [6],4.13%
same,Potency,astro,inactive
Cc1c(C)n(Cc2ccccc2)c2ccc(C(=O)OCCN(C)C)cc12,Potency,Tov-21-G,inactive
same,Potency,Tov112D,inactive
same,"activity, negative = cell killing",[1]; [6],-16.7%
same,Potency,[1]; tumour line A,11.2 µM (active)
same,Potency,[1]; tumour line D,10 µM (active)
C#C[C@]1(O)CC[C@H]2[C@@H]3CCc4cc(OC5CCCC5)ccc4[C@H]3CC[C@@]21C,Potency,Tov-21-G,inactive
same,Potency,Tov112D,inactive
same,"activity, negative = cell killing",[1]; [6],-25.1%
same,Potency,[1]; tumour line A,4.47 µM (active)
same,Potency,[1]; tumour line B,10 µM (active)
same,Potency,astro,22.4 µM (active)
O=C(O)c1cc2cc(Cc3cccnc3)ccc2o1,"activity, negative = cell killing",[1]; [4],-16.4%
same,"activity, negative = cell killing",[1]; [3],-17.6%
same,Potency,astro,inactive
O=C1CCC(c2ccc(-n3ccnc3)cc2)=NN1,"activity, negative = cell killing",[1]; [4],-6.09%
same,"activity, negative = cell killing",[1]; [3],-6.36%
same,"activity, negative = cell killing",[1]; [6],-27.3%
same,Potency,astro,inactive
CCN(CC)CCOc1ccc(C(O)(Cc2ccc(Cl)cc2)c2ccc(C)cc2)cc1 (stereo not drawn),Potency,astro,22.4 µM (active)
Nc1ccn([C@@H]2O[C@H](CO)[C@@H](O)C2(F)F)c(=O)n1,Potency,Tov-21-G,inactive
same,Potency,Tov112D,0.178 µM (active)
CCCn1c(=O)[nH]c(=O)c2[nH]cnc21,"activity, negative = cell killing",[1]; [4],-19.3%
same,"activity, negative = cell killing",[1]; [3],9.35%
same,"activity, negative = cell killing",[1]; [5],-17.3%
same,"activity, negative = cell killing",[1]; [6],-18.8%
same,Potency,astro,inactive
N[C@@H](Cc1cnc[nH]1)C(=O)O,"activity, negative = cell killing",[1]; [4],-11.3%
same,"activity, negative = cell killing",[1]; [3],-9.45%
same,"activity, negative = cell killing",[1]; [6],-12.5%
same,Potency,astro,inactive
CCC(NC(C)C)C(O)c1ccc(O)c(O)c1 (stereo not drawn),"activity, negative = cell killing",[1]; [4],-1.77%
same,"activity, negative = cell killing",[1]; [3],12.5%
same,"activity, negative = cell killing",[1]; [5],-20.2%
same,"activity, negative = cell killing",[1]; [6],-19.2%
same,Potency,astro,inactive
C[N+]1(CCCCC[N+]2(C)CCCC2)CCCC1,"activity, negative = cell killing",[1]; [4],0.364%
same,"activity, negative = cell killing",[1]; [3],-0.863%
same,"activity, negative = cell killing",[1]; [5],-3.4%
same,"activity, negative = cell killing",[1]; [6],-6.31%
same,Potency,astro,inactive
CCCCOc1cc(C(=O)NCCN(CC)CC)c2ccccc2n1,Potency,Tov112D,inactive
same,"activity, negative = cell killing","[1]; at 20 µM (top of the series), tumour line C",9.91%
same,"activity, negative = cell killing","[1]; at 21.2 µM (top of the series), tumour line B",-15.3%
same,Potency,[1]; tumour line A,3.98 µM (active)
same,Potency,astro,inactive
CCCC1O[C@@H]2C[C@H]3[C@@H]4CCC5=CC(=O)C=C[C@]5(C)[C@H]4[C@@H](O)C[C@]3(C)[C@]2(C(=O)CO)O1 (stereo partly drawn),"activity, negative = cell killing",[1]; [4],-17.2%
same,"activity, negative = cell killing",[1]; [3],-5.46%
same,"activity, negative = cell killing",[1]; [6],-20.2%
same,Potency,astro,inactive
CC(C)C[C@H]1C(=O)N2CCC[C@H]2[C@]2(O)O[C@](NC(=O)[C@@H]3C=C4c5cccc6[nH]c(Br)c(c56)C[C@H]4N(C)C3)(C(C)C)C(=O)N12,"activity, negative = cell killing",[1]; [4],-7.46%
same,"activity, negative = cell killing",[1]; [6],12.4%
same,Potency,[1]; tumour line A,2.24 µM (active)
same,Potency,astro,inactive
Nc1cc(Cl)c(NC2=NCCN2)c(Cl)c1,"activity, negative = cell killing",[1]; [4],-8.4%
same,"activity, negative = cell killing",[1]; [3],-1.45%
same,"activity, negative = cell killing",[1]; [5],-27.8%
same,"activity, negative = cell killing",[1]; [6],-9.7%
same,Potency,astro,inactive
N[C@H](CO)C(=O)O,"activity, negative = cell killing",[1]; [4],4.31%
same,"activity, negative = cell killing",[1]; [3],-24.3%
same,"activity, negative = cell killing",[1]; [6],2.37%
same,Potency,astro,inactive
Oc1c(I)cc(Cl)c2cccnc12,"activity, negative = cell killing",[1]; [6],-11.9%
same,Potency,[1]; tumour line A,17.8 µM (active)
same,Potency,[1]; tumour line B,17.8 µM (active)
same,max response,[2],-1.19%
CNCCC=C1c2ccccc2CCc2ccccc21,"activity, negative = cell killing",[1]; [6],-6.98%
same,Potency,[1]; tumour line A,6.31 µM (active)
same,Potency,[1]; tumour line B,22.4 µM (active)
same,Potency,astro,11.2 µM (active)
COc1cc(C=C2CCC/C(=C\c3ccc(O)c(OC)c3)C2=O)ccc1O,Potency,astro,20 µM (active)
